Only some compounds are listed: those with a hit (about 3.4% of all), similar ones and a draw of the others.
Gli-Sufu antag: antagonists of Gli-Sufu signaling; AID 588413; inhibition, % at 5 µM; Sufu-KO-LIGHT fibroblasts, Gli luciferase reporter luminescence; hit rate 0.74% among 340,000;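 active means inhibition above about 55%, limit read from the data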;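 further: 0% = DMSO-treated cells and 100% = wells with medium but no cells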
H9c2 protect: modulators protecting cardiomyocytes from myocardial damage. H9c2 cardiomyocytes, H2O2 injury protection, ATPLite, 2 h. protection from H2O2 cell death, % at 20 µM. hit rate 0.63% among 360,000. AID 588492;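 active means compounds giving at least 50% protection of heart cells from peroxide-induced death in the single-dose screen, raw or plate-pattern-corrected value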;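 further: 0% = DMSO wells with peroxide and 100% = DMSO wells without peroxide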
COUP-TFII inh: inhibitors of human COUP-TFII (NR2F2); P24468; HEK293T NGFI-A luciferase reporter, luminescence; inhibition, % at 8.6 µM; hit rate 0.7% among 370,000;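 active means inhibition above a per-plate cutoff, mean inhibition of test wells between control levels plus 3 SD, cut at about 38% in these data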;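 further: cells cotransfected with COUP-TFII expression vector driving the NGFI-A reporter; 0% = median of COUP-TF2 test wells and 100% = reporter-only cells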
Target sequence (P24468 whole entry, looked up): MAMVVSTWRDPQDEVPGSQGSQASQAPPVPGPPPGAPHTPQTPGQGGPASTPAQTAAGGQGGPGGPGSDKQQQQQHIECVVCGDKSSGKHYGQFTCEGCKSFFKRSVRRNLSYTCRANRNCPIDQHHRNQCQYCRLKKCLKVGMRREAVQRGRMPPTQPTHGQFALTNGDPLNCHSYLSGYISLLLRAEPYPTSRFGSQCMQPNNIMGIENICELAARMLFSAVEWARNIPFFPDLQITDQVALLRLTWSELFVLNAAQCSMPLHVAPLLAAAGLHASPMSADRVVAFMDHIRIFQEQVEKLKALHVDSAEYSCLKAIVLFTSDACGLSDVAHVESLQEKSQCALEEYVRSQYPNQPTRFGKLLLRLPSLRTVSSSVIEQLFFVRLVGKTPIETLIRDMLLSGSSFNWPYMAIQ
GalR3 antag: human GalR3 antagonism; O60755; HEK293 GalR3-CNG cAMP membrane potential fluorescence; galR3 body fused to GalR1 C-terminus; inhibition, % at 3 µM; hit rate 0.44% among 360,000; AID 651719;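 active means inhibition above the screen-wide average plus 3 SD, cut at about 13% in these data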;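 further: forskolin and galanin both at EC90 stimulate the cells; cAMP rise reported by CNG channel membrane potential dye signal; 0% = forskolin plus galanin with DMSO and 100% = forskolin alone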
GAA850 FXN act: increases GAA850 frataxin promoter reporter activity; hit rate 0.56% among 360,000; HEK293 lucGAA850 FXN promoter luciferase reporter, 24 h; percent of 10 µM SAHA response; activation, % at 6 µM;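 active means activation above the average of all compounds screened plus 3 SD, cutoff fixed separately per campaign, cut at about 7.5% in these data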;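 further: 0% = DMSO wells and 100% = 10 µM SAHA wells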
SMARCA2 act: increases SMARCA2 function in MMTV reporter cells; hit rate 1% among 370,000; MG213 cells, MMTV-luciferase reporter, dexamethasone, overnight; AID 652017; activation, % at 9.1 µM; in the data active means activation above about 7.8%;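 further: 0% = vehicle wells and 100% = reference activator wells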
* hit, by the source's call.

`COc1cc(-c2cc(NC(C)=O)c3ncc(-c4ccccc4)n3c2)cc(OC)c1OC` gave H9c2 protect 70*, COUP-TFII inh -32, GalR3 antag 3, GAA850 FXN act 1 and SMARCA2 act -2.
Cc1cccc(NC(c2ccc(O)cc2)c2ccc3ccc(C)nc3c2O)n1 (stereo not drawn) was read as Gli-Sufu antag 9, H9c2 protect 92*, COUP-TFII inh -8, GalR3 antag -4, GAA850 FXN act 2 and SMARCA2 act 1.
CC(=O)Nc1ccc(C(=O)N/N=C/c2ccccc2OC(=O)c2ccc(Cl)cc2)cc1 was read as Gli-Sufu antag 35, H9c2 protect 56*, COUP-TFII inh -4, GalR3 antag 0, GAA850 FXN act -2 and SMARCA2 act 0.
`CC(=Nc1cccc(C)c1)c1sc2ccccc2c1O` gave Gli-Sufu antag -103, H9c2 protect -15, COUP-TFII inh -72, GalR3 antag -8, GAA850 FXN act 5 and SMARCA2 act 7.9*.
Cc1ccc(S(=O)(=O)Nc2ccc3c(c2)CC(=O)N([C@H](C)CO)C[C@@H](C)[C@H](CN(C)S(=O)(=O)c2ccccc2)O3)cc1 was read as Gli-Sufu antag -3, H9c2 protect 2, COUP-TFII inh 6, GalR3 antag -7, GAA850 FXN act 0 and SMARCA2 act 2.
O=C(NCc1n[nH]c(=O)c2ccccc12)C1CC(=O)N(c2ccccc2)C1 (stereo not drawn) was read as Gli-Sufu antag -6, H9c2 protect 67*, COUP-TFII inh 12, GalR3 antag -3, GAA850 FXN act 1 and SMARCA2 act 0.
For CN1C(=O)c2cc(NC(=O)C3CC3)ccc2OC[C@H]2O[C@@H](CC(=O)NC3CCC3)CC[C@@H]21 the results were COUP-TFII inh 14 and SMARCA2 act 0.
`COc1ccc(OC)c(NC(=O)c2sc3ncnc(N4CCN(c5ccccn5)CC4)c3c2C)c1` gave Gli-Sufu antag 10, H9c2 protect 86* and GAA850 FXN act -2.
Screening C=CCN(C(=O)[C@@H](C1CC1)[C@@H](O)c1ccc(Cl)cc1)c1ccccc1 returned COUP-TFII inh 2 and SMARCA2 act -3.
`Cc1ccc(NC(=O)CCC(=O)Nc2nnc(C3CCCCC3)s2)cc1` gave Gli-Sufu antag -7, H9c2 protect 1, COUP-TFII inh 7, GalR3 antag -7, GAA850 FXN act 1 and SMARCA2 act 0.
Screening CCOC(=O)c1c(C)nc2sc3c(=O)n(-c4ccc(C(C)=O)cc4)cnc3c2c1-c1ccc(OC)cc1 returned Gli-Sufu antag 7, H9c2 protect 68*, COUP-TFII inh -8, GalR3 antag -3, GAA850 FXN act -1 and SMARCA2 act 0.
Cc1cc(SCC(=O)OCC(=O)N(CCC#N)c2ccccc2)nc2ccccc12 was read as Gli-Sufu antag 0, H9c2 protect 3, COUP-TFII inh -12, GalR3 antag -3, GAA850 FXN act 1 and SMARCA2 act -1.
For CCCOc1cccc(C(=O)Nc2ccc(Br)cc2F)c1 the results were Gli-Sufu antag -62, H9c2 protect -9, COUP-TFII inh -39, GalR3 antag -11, GAA850 FXN act 7 and SMARCA2 act 13*.
O=C(/C=C/c1cccs1)Nc1ccc(N2CCOCC2)c(S(=O)(=O)Nc2ccccc2Cl)c1 was read as Gli-Sufu antag 17, H9c2 protect 20, COUP-TFII inh 31, GalR3 antag -2, GAA850 FXN act 2 and SMARCA2 act -2.
`O=C(C1CCCCC1)n1ccc2ccc(-c3ccc4ccn(Cc5ccccc5)c4c3)cc21` gave COUP-TFII inh 15 and SMARCA2 act -1.
`CCCCCCCCCCCCCCCC[N+](C)(C)CCl` gave Gli-Sufu antag 58*, H9c2 protect -20, COUP-TFII inh -2, GalR3 antag 3, GAA850 FXN act -3 and SMARCA2 act -3.
COc1cc(OC)cc(C(=O)Nc2ccc(-c3nc4ccccc4o3)cc2)c1 was read as Gli-Sufu antag 12, H9c2 protect 120*, COUP-TFII inh -14, GalR3 antag -6, GAA850 FXN act 0 and SMARCA2 act 0.

Assay outcomes (PubChem BioAssay)
